From PubChem BioAssay AID1159580 (chemical genetic matrix, 2015)
Screen size: about 5,500 compounds; about 2,000 (36%) were called active. Inconclusive results (about 18%) are left out. No stated cut-off is given here; in the data, active means normalized growth mostly below about 0.91 (no sharp cut-off); inconclusive means no clear call, values can overlap the other calls; inactive means mostly above about 0.92. This is one part of the list.

Test: chemical genetic growth profiling, strain panel (AID 1159580);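 further: tested at 20 µM; growth read once vehicle control cultures reached saturation at 30 °C; 1 = growth at the plate median or of vehicle wells; lower values mean less growth of the strain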
Conditions: S. cerevisiae deletion strains, growth OD

Measured: normalized growth

CCC(C)n1ncn(-c2ccc(N3CCN(c4ccc(OC[C@H]5CO[C@](Cn6cncn6)(c6ccc(Cl)cc6Cl)O5)cc4)CC3)cc2)c1=O (stereo not given in full)
active: locus YHR030C, strain SLT2, active compounds read low 0.104 | locus YHR079C, strain IRE1, active compounds read low 0.19 | locus YJL095W, strain BCK1, active compounds read low 0.112 | locus YJR066W, strain TOR1, active compounds read low 0.0832 | locus YLR113W, strain HOG1, active compounds read low 0.187 | locus YNL183C, strain NPR1, active compounds read low 0.183 | locus YOR231W, strain MKK1, active compounds read low 0.177 | locus YPL256C, strain CLN2, active compounds read low 0.188

CC(=O)N1CCN(c2ccc(OC[C@H]3CO[C@](Cn4ccnc4)(c4ccc(Cl)cc4Cl)O3)cc2)CC1
active: locus YAL013W, strain DEP1, active compounds read low 0.0911 | locus YAL040C, strain CLN3, active compounds read low 0.208 | locus YCL061C, strain MRC1 (second series), active compounds read low 0.0612 | locus YDR363W, strain ESC2, active compounds read low 0.103 | locus YER002W, strain NOP16, active compounds read low 0.137 | locus YGR078C, strain PAC10, active compounds read low 0.139 | locus YGR229C, strain SMI1, active compounds read low 0.0746 | locus YJR075W, strain HOC1, active compounds read low 0.0931 | locus YMR263W, strain SAP30, active compounds read low 0.588 | locus YNL128W, strain TEP1, active compounds read low 0.16 | locus YNL153C, strain GIM3, active compounds read low 0.14 | locus YNL175C, strain NOP13, active compounds read low 0.133 | locus YNL197C, strain WHI3, active compounds read low 0.147 | locus YNL224C, strain SQS1, active compounds read low 0.18 | locus YNL322C, strain KRE1, active compounds read low 0.0931 | locus YOR083W, strain WHI5 (second series), active compounds read low 0.175 | locus YPL055C, strain LGE1, active compounds read low 0.104
